Screening data deposited in PubChem BioAssay by Broad Institute.
BL2 CD40 inh: inhibitors of CD40-induced NF-kB signaling, primary screen, BL2 cells, luciferase reporter, single point. inhibition, % at 10 µM. 0.94% of 83,000 active. CD40L-induced, 4 h;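 active = mean inhibition of at least 50% with a set share of replicates also reaching that level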;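 also: 0% = neutral control wells and 100% = IKK inhibitor VII at 50 µM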
Starred values were filed as active, the others as inactive; ! = repeats disagree; [ ] = another dose, or the depositor's remark. The entries come from a sample that favours hits as a whole.

SMILES | BL2 CD40 inh
CCOC(=O)CN(c1ccccn1)S(=O)(=O)c1ccccc1 | 3
Cc1c(C(=O)N2CCCC(C(F)(F)F)C2)oc2ccccc12 (centres undefined) | -22
COc1ccccc1OCC(=O)N1CCN(c2ccccc2OC)CC1 | 16
O=[N+]([O-])c1ccc(Sc2ccncn2)c([N+](=O)[O-])c1 | 103*
CN1C(=O)c2cc(NC(=O)c3cccc(C(F)(F)F)c3)ccc2OC[C@H]2O[C@H](CC(=O)NCCN3CCCC3)CC[C@H]21 | -14[25 µM]
N#C[C@@H]1[C@H](c2ccccc2)[C@H](CO)N1C(=O)Cc1ccccc1 | 9[25 µM]
C[C@H](CO)N1C[C@H](C)[C@H](CN(C)Cc2ccccc2)OCc2ccccc2-c2ccccc2C1=O | 11
Oc1ccccc1-c1cc(-c2ccc3c(c2)OCCO3)n[nH]1 | 54*
c1ccc(-c2nccc(-c3ccco3)n2)nc1 | -25
O=C1C=C(c2c(O)ccc3ccccc23)c2ccccc2C1=O | 73*
C[C@@H]1CN([C@@H](C)CO)C(=O)c2c(c3ccccc3n2C)-c2ccccc2CO[C@@H]1CN(C)C(=O)Nc1ccccc1C(F)(F)F | 55*[25 µM]
Cc1ccccc1S(=O)(=O)N1[C@H](C#N)[C@H](c2ccc(C#CC3CCCCC3)cc2)[C@H]1CO | 48*
COc1ccc(NC(=O)N(C)C[C@H]2Oc3ccc(NS(=O)(=O)c4ccc(F)cc4)cc3C(=O)N([C@H](C)CO)C[C@H]2C)cc1 | 7
O=C(Nc1ccccn1)c1ccc(C(=O)c2ccccc2)cc1 | -13
CN1c2ccc(Br)cc2[C@H]2[C@H](CCN2C(=O)Cc2ccccc2)[C@H]1CO | -4[25 µM]
CNC[C@@H]1Oc2ccc(N)cc2CC(=O)N(C)C[C@H]1C | 8
CCCC#Cc1ccc2c(c1)[C@@H]1[C@@H](CCN1C(=O)C1CCC1)[C@@H](CO)N2 | -61
CC1(C)C(=O)N=C2c3ccccc3C(=O)C(=O)C21 (centres undefined) | 91*[25 µM]
O=C(Nc1ccc2c(c1)OCCO2)c1ccc2ccccc2n1 | -42
Oc1cc2c(c(Cl)c1O)CCNC[C@@H]2c1ccccc1 | -5[25 µM]
CC(=O)N(Cc1cccc(F)c1)C[C@@H]1[C@@H](c2ccccc2)[C@@H](CO)N1C(C)=O | -4[25 µM]
CN1C(=O)c2cc(NS(C)(=O)=O)ccc2OC[C@@H]2O[C@H](CC(=O)NCc3ccccc3)CC[C@H]21 | 2[25 µM]
Cc1ccc(O)c(N=Nc2ccccc2)n1 | 55*[25 µM]
COc1ccc(C(=O)N2C[C@H]3[C@@H](c4ccccc42)[C@@H](CO)N3C(=O)NC(C)C)cc1 | -4[25 µM]
Cc1cc(Nc2cccc([N+](=O)[O-])c2)n2c(nc3ccccc32)c1C#N | 78*
SMILES | BL2 CD40 inh
COc1ccc(OC(=O)N(C)C[C@@H]2OCc3ccccc3-c3ccccc3C(=O)N([C@@H](C)CO)C[C@@H]2C)cc1 | -13
COc1cccc(CNC(=O)[C@@H]2[C@@H](CO)[C@@H]3Cn4c(ccc(-c5ccncc5)c4=O)[C@@H]3N2C)c1 | 2[25 µM]
COc1ccc(-c2cc(C(=O)N3CCCC3)no2)cc1OC | -80
CCOC(=O)N1CCN(Cc2ccc(O)c3ncccc23)CC1 | 65*
O=C(c1cccs1)N1CCN(c2nc3ccccc3s2)CC1 | -19
O=C(NC1CCC1)[C@@H]1[C@@H](CO)[C@@H]2Cn3c(ccc(C4=CCCC4)c3=O)[C@@H]2N1C(=O)C1CCCC1 | -6
CC(=O)NCCc1ccc(C(=O)COC(=O)C2CCCCC2)cc1 | 54*
O=C(CCN1CCCCC1)NCC[C@H]1CC[C@@H](NC(=O)C2CCCCC2)[C@H](CO)O1 | 8
C[C@H]1CN(C)C(=O)c2cccc(N(C)C)c2O[C@@H]1CN(C)S(C)(=O)=O | 4
CN1C(=O)c2cc(NC(=O)c3ccc(F)cc3)ccc2OC[C@H]2O[C@@H](CC(=O)NCC3CCCCC3)CC[C@@H]21 | 1
CC(=O)N(C)C[C@H]1OCc2ccccc2-c2ccccc2C(=O)N([C@H](C)CO)C[C@@H]1C | -18[25 µM]
O=C(O)CCSc1nc2ccccc2s1 | 14
O=C(C[C@H]1CC[C@H]2[C@@H](COC[C@H](O)CN2S(=O)(=O)c2ccccc2)O1)NCCN1CCCCC1 | 1
COc1nnc(-c2ccc(C)c(S(=O)(=O)NCC3CCCO3)c2)c2ccccc12 (centres undefined) | 0
CC(=O)Nc1ccc2c(c1)Cc1cc(N3C(=O)C=CC3=O)ccc1-2 | 97*
C[C@H]1CN([C@@H](C)CO)S(=O)(=O)c2ccc(C#CC3CCCCC3)cc2O[C@H]1CN(C)C | 14
CC(C)CC(=O)Nc1ncc([N+](=O)[O-])s1 | 4
CNC[C@H]1Oc2ccc(NS(C)(=O)=O)cc2C(=O)N(C)C[C@H]1C | 13
Cc1ccccc1S(=O)(=O)N1[C@@H](C#N)[C@@H](c2ccc(C#CC3CCCCC3)cc2)[C@@H]1CO | -10
C[C@H]1CN([C@@H](C)CO)C(=O)CCCn2cc(nn2)CO[C@H]1CN(C)Cc1ccc(-c2ccccc2)cc1 | 12
CC1(C)[C@H]2CC[C@]1(C)[C@@H](OC(=O)C[N+]1(C)CCOCC1)C2 | 0
COc1cccc(C#Cc2ccc([C@H]3[C@H](C#N)N(C(=O)C4CCCC4)[C@H]3CO)cc2)c1 | -35
CCCNC(=O)C[C@H]1C[C@@H]2c3cc(NC(=O)COC)ccc3O[C@@H]2[C@H](CO)O1 | 5[25 µM]
O=C(C[C@H]1C[C@H]2c3cc(NC(=O)NC4CCCCC4)ccc3O[C@H]2[C@@H](CO)O1)NC1CCCCC1 | 5
CC(C)OC(=O)N(C)C[C@H]1OCc2ccccc2-c2ccccc2C(=O)N([C@@H](C)CO)C[C@H]1C | 16
SMILES | BL2 CD40 inh
N#C[C@@H]1[C@H](c2ccc(C#CC3CCCC3)cc2)[C@H](CO)N1C(=O)Nc1ccc(F)cc1 | 0
C[C@@H]1CN([C@@H](C)CO)C(=O)c2c(c3ccccc3n2C)-c2ccccc2CO[C@@H]1CN(C)C(=O)Nc1cccc(C(F)(F)F)c1 | 24[25 µM]
CC(C)C#Cc1ccc([C@@H]2[C@H]3CN(C(=O)Cc4ccccc4)CC(=O)N3[C@H]2CO)cc1 | -15[25 µM]
CCC(=O)N1CC2(CN(C(C)=O)C2)c2c([nH]c3cc(OC)ccc23)[C@@H]1CO | -5[25 µM]
CC(=O)Nc1ccc2c(c1)-c1ccc(F)cc1C2 | -6
O=C(C[C@@H]1CC[C@H]2[C@@H](COC[C@H](O)CN2C(=O)Nc2cc(Cl)cc(Cl)c2)O1)N1CCOCC1 | -1[25 µM]
C[C@@H]1CN(C)C(=O)c2cccnc2O[C@H]1CN(C)S(C)(=O)=O | 35*
C[C@@H]1CN(C)C(=O)Cc2cc(N)ccc2O[C@@H]1CN(C)C | 3
Cc1nn2c(NCCN(C)C)c3c(nc2c1-c1ccccc1)CCCC3 | -78
N#C[C@@H]1[C@@H](c2ccc(C#Cc3cccnc3)cc2)[C@@H](CO)N1C(=O)NC1CCCC1 | 5
COc1ccc(CNC(=O)N(C)C[C@H]2OCc3ccccc3-c3ccccc3C(=O)N([C@@H](C)CO)C[C@H]2C)cc1 | -16[25 µM]
C=C1C(=O)OC2C=C(CO)CCC=C(CO)CC(OC(=O)C(C)C)C12 (centres undefined) | 87*
